Screening data as filed in PubChem.
Compounds with a hit are over-represented: about 9% of the library has one in this group of screens.
PLK1 PBD inh: PLK1 (human) polo-box domain binding inhibition; Plk1 PBD binding of FITC phosphopeptide, fluorescence polarization; Potency, µM, without a hit: max response, negative = inhibition, usual class: inhibitors; 360,000 compounds, 2.8% hits; AID 720504; note: series mostly up to about 57 µM; % is set by controls: 0 for no effect and ±100 for the full control effect; nearly all actives have a fitted effect of over 65% in size
Target sequence (P53350 whole entry, looked up, the tested form may be a part): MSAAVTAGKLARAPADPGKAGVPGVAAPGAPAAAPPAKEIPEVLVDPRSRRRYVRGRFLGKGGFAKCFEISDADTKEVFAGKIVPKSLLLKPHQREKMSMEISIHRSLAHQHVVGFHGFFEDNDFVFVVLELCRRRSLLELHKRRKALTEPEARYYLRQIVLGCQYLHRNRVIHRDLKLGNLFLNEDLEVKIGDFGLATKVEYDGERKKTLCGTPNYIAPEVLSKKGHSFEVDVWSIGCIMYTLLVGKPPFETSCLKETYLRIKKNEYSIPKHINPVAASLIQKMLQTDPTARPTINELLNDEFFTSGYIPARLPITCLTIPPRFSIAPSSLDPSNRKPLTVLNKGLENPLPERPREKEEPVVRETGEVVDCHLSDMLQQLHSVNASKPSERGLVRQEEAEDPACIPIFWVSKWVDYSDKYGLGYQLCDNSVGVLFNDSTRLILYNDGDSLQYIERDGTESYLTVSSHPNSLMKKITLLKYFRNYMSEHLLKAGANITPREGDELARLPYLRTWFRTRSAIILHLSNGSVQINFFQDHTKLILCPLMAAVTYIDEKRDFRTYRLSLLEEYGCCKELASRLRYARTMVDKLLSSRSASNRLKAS
G9a block: inhibitors of human histone lysine methyltransferase G9a; Q96KQ7; G9a H3K9 monomethylation, AlphaScreen, 2 h; Potency, µM (doses to about 102 µM), inactives show top-dose activity, negative = inhibition, most hits filed as inhibitors; 350,000 compounds, 8.8% hits; AID 504332; note: % is set by controls: 0 for no effect and ±100 for the full control effect; nearly all actives have a fitted effect of over 75% in size
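AlphaScreen detection with an anti-monomethyl H3K9 antibody quantified product after a 2 h room-temperature reaction containing 500 nM biotinylated H3K9 peptide, 20 µM SAM and 20 nM enzyme, which had been preincubated 15 min with compound.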
BAZ2B inh: blocks human BAZ2B | 360,000 compounds, 4.4% hits | Potency, µM (highest dose often 114 µM), for the others: at the top dose activity change, negative = inhibition, actives largely listed as inhibitors | Q9UIF8 | AlphaScreen BAZ2B-H3K14Ac peptide displacement; note: % is set by controls: 0 for no effect and ±100 for the full control effect; nearly all actives have a fitted effect of over 60% in size
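Multi-concentration screen (max 110 uM) measuring displacement of acetylated histone H3 peptide from BAZ2B by AlphaScreen, using 50 nM protein, 50 nM peptide and 10 ug/mL streptavidin donor plus Ni-chelate acceptor beads.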
12-LOX inh: blocks human arachidonate 12S-lipoxygenase; AID 1671190; purified 12hLO, xylenol orange hydroperoxide absorbance; P18054; Potency, µM (doses to about 108 µM), without a hit: at the top dose activity change, negative = inhibition, hits mostly inhibitors; 580,000 compounds, 1.1% hits; note: % is set by controls: 0 for no effect and ±100 for the full control effect
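Purified human 12hLO (150 nM final) in 25 mM Hepes, 0.01% Triton X-100, pH 7.0 was preincubated 15 min at room temperature with compound. Then 40 uM arachidonic acid was added, 30 min. Hydroperoxide was read by Fe-XO absorbance ratio 573/405 nm.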
JMJD2A Tudor inh: blocks the human JMJD2A Tudor domain | O75164 | AlphaScreen JMJD2A-Tudor / H3K4me3 peptide binding | Potency, µM (top dose mostly 114 µM), inactives show at the top dose activity change, negative = inhibition, most hits filed as inhibitors | 390,000 compounds, 4.4% hits; note: % is set by controls: 0 for no effect and ±100 for the full control effect; nearly all actives have a fitted effect of over 50% in size
HP1b chromo inh: HP1-beta chromodomain-methylated histone interaction inhibition; 390,000 compounds, 0.56% hits; AlphaScreen HP1-beta / biotin-H3K9me3 peptide binding; Potency, µM (series often up to 114 µM), without a hit: at the highest dose activity change, negative = inhibition, most hits filed as inhibitors; AID 540317; note: nearly all actives have a fitted effect of over 70% in size
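HP1-beta protein (50 nM final) preincubated 30 min at room temperature with biotinylated H3(1-18)K9me3 peptide (50 nM) in PBS pH 7.4, 0.01% Tween-20, then compound added for 30 min. AlphaScreen streptavidin donor/nickel chelate acceptor beads (10 ug/mL final), 30 min dark, luminescence read.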
* hit, by the source's call; i = inactive; ? = inconclusive; / = not tested or not shown; ! = repeats disagree; [ ] = another dose, or the depositor's remark. Calls come from the whole dose curve; as a rule, active = well fitted curve in the direction sought with a large enough effect; inconclusive = small, poorly fitted or top-dose-only effect, or another doubt; inactive = no such curve, though single readings can be large; an effect the other way counts as inactive or inconclusive. Potency is the fitted concentration of half-maximal effect.

SMILES | PLK1 PBD inh | G9a block | BAZ2B inh | 12-LOX inh | JMJD2A Tudor inh | HP1b chromo inh
COc1ccc(S(=O)(=O)Nc2ccccc2OC)cc1C | -1% | -6%[59 µM] | -3% | 9% | 4% | 16%
CCCn1c(=O)c(Cc2ccccc2)c(O)c2ccccc21 | -11% | -15% | 9% | 0% | -35% | 15%
CCc1nn2c(=O)cc(CN(CC)C3CCCC3)nc2s1 | / | / | / | -2% | / | /
O=C(O)c1cc(-c2cccs2)nn1-c1ccc(F)cc1 | -4% | 45µM* | ? | -12% | -13% | 39%
Cc1ccc2cc(CN(Cc3ccc4c(c3)OCO4)Cc3nnnn3Cc3ccco3)c(=O)[nH]c2c1 | -2% | ? | ? | -53% | -17% | 9%
Cc1cc(N2CCN(C)CC2)nc2ccc(NC(=S)N3CCCCC3)cc12 | -14% | 25µM* | ? | -2% | -32% | 9%
COc1ccc(CNc2ccc3cn[nH]c3c2)c(OC)c1OC | -24% | 8.9µM* | ? | 7% | ? | -4%
Cc1ccccc1C(=O)NNC(=S)NC(=O)c1cccs1 | 1% | ? | -1% | -25% | -1% | 26%
COc1cc(OC)cc(C(=O)NCC(=O)OCC(=O)N2CCc3ccccc32)c1 | 27µM* | 7% | 3% | 0% | ? | 19%
Cc1ccc2scc(N3CCN(c4ccccc4)CC3)c(=O)c2c1 | / | ? | ? | -13% | 45µM* | -5%[57 µM]
CCc1ccccc1Nc1nc(-c2cccnc2)cs1 | -5% | / | ? | 5% | -31% | -7%
CCOC(=O)N/N=C/c1cc(C)n(-c2ccccc2)c1C | -7% | ? | -29% | -9% | -31% | 5%
CCOC(=O)C1(C)NC(c2cccs2)C2C(=O)N(c3ccc(OC)cc3)C(=O)C21 (configuration not stated) | 3.4µM* | 4% | 2% | -3% | 10µM* | 3%
FC(F)(F)c1cccc(/C=N/Nc2ccc(Cl)cc2)c1 | / | / | / | 7.1µM* | / | /
CC(C)(C)CC(=O)NC(=S)NCc1ccccc1 | 2% | 5% | 1% | 58% | 22% | 58%
COC(=O)c1cc(NCc2ccccc2F)ccc1N1CCOCC1 | -6% | 45µM* | -12% | ? | -25% | 9%
C#CCOCCOCCOCCNc1nc(N2CCN(C(=O)[C@H](C)n3cc(CCCN=C(N)N)nn3)CC2)nc(N2CCN(C(=O)[C@H](CCCCN)n3cc(CCCC)nn3)CC2)n1 | / | 4.5µM* | ? | / | / | /
Cc1cc(C)n(-c2nc3sc4c(c3c(=O)[nH]2)CCCC4)n1 | / | 36%[59 µM] | 7% | / | / | /
O=C(O)c1cn(-c2ccc(F)cc2)c2cc(Cl)c(F)cc2c1=O | -20% | ? | -28% | -8% | -23% | 17%
CCOC(=O)Sc1nc2ncncc2[nH]1 | -15% | / | / | -20% | 3.5µM* | ?
COc1ccc(C(=O)Nc2cc(OC)cc3cccnc23)cc1 | -7% | 6%[2.33 µM] | -7% | 3% | 5% | 52%
CCOc1ccc(N2C(=O)CSC2=S)cc1 | -9% | -24% | -24% | 2% | -6% | 48%
C[N+](C)(C)c1ccc(/C=N/Nc2nc(Cl)c(C#N)c(Cl)c2Cl)cc1 | 20% | ? | 50µM* | ? | 32µM* | 9%
O=C1NC(c2ccccc2)C(C(=O)c2cccs2)C(O)(C(F)(F)F)N1 (configuration not stated) | -6% | ? | 0% | -2% | -18% | 9%
CCOc1c(Br)cc(CNc2ccc(N3CCN(C(C)=O)CC3)cc2)cc1OC | -18% | 28µM* | 40µM* | ? | 50µM* | -23%
SMILES | PLK1 PBD inh | G9a block | BAZ2B inh | 12-LOX inh | JMJD2A Tudor inh | HP1b chromo inh
COc1ccc([C@H]2C(C#N)=C([S-])N[C@](C)(O)[C@@H]2[n+]2ccccc2)cc1 | ? | 14µM* | -25% | 0% | 56µM* | -3%
CN(C)CCNC(=O)C(=O)NCC(c1ccc2c(c1)OCO2)N1CCOCC1 (configuration not stated) | / | 1%[59 µM] | 1% | -25% | -7% | 21%[57 µM]
S=C(c1ccc(-c2ccc(Cl)c(Cl)c2)o1)N1CCOCC1 | 27µM* | ? | 11µM* | / | 35µM* | ?
CCOC(=O)c1c(-c2ccc(C)cc2)csc1NC(=O)c1cc(=O)c2cc(C)cc(C)c2o1 | / | 7.1µM* | 12% | -27% | -10% | ?
Cc1cccc(OCc2n[nH]c(=S)o2)c1 | -15% | 10µM* | -39% | -26% | ? | 13%
CC(C)N(CCCNC(=O)CC1Oc2ccccc2NC1=O)Cc1ccccc1 (configuration not stated) | 27µM* | ? | -2% | 3% | ? | 4%
O=C(Nn1c(O)c(C=C2N=c3ccccc3=N2)sc1=S)c1ccc(Cl)cc1 | -10% | -16%[59 µM] | -1% | 6% | -29% | 9%
O=C1Nc2ccccc2OC1CC(=O)N1CCN(c2cccc(C(F)(F)F)c2)CC1 (configuration not stated) | -22% | 35µM* | -3% | 2% | -24% | 29%
CC(NC(=O)c1cc(-c2ccco2)nc2ccccc12)c1ccccc1 (configuration not stated) | / | / | / | 45µM* | / | /
Cc1ccccc1C(=O)Nc1cccc(NC(=O)c2ncn[nH]2)c1 | ? | -9% | ? | -1% | -25% | 1%
Cc1cc(NC(=O)CN2CC3CC(C2)c2cccc(=O)n2C3)nc2c1c(=O)oc1ccccc12 (configuration not stated) | / | 35µM* | ? | / | / | /
CC(C)OCCCNc1ncnc2c1nc1n2CCCC1 | 1% | -9% | 9% | 0% | 8% | 16%
CCN(C(=O)CN1CCC(C)CC1)c1c(N)n(Cc2ccccc2)c(=O)[nH]c1=O | -8% | -7% | -5% | -10% | -1% | 16%
Cc1ccc(C)c2nc(SCC(=O)NCc3cccs3)c(C#N)cc12 | -7% | ? | 4% | 4% | -6% | 27%
Cc1cc(NC(=O)CSc2nc(-c3cccnc3)ccc2C#N)no1 | -23% | ? | 4% | 0% | -18%[11.4 µM] | 55%
Cc1cccc(C)c1NC(=O)Nc1nc(C(N)c2ccccc2Cl)cs1 (configuration not stated) | 4% | / | / | -4% | / | /
Cc1cc(C)cc(NC(=S)NCc2ccc(S(N)(=O)=O)cc2)c1 | ? | 27% | 2% | ? | -6%[57.1 µM] | 36%
Cc1ccccc1-c1cc(C(=O)O)c2ccccc2n1 | / | / | / | -29% | / | /
CN(C)CCCN(Cc1cc2cc3c(cc2[nH]c1=O)OCO3)C(=S)Nc1cccc(Cl)c1 | -17% | 50µM* | -39% | -29% | ? | -1%
